# Source: PubChem BioAssay (NCATS)
# Where “and” joins values, the source holds several entries; their conditions need not be identical. Equal values may be shown once. Inconclusive results are not listed. Entries that show only a call come without a potency. Calls of active or inactive are those of the source. Unless noted, the call rests on the fitted dose curve; in most records, active means well fitted curve in the direction sought with a large enough effect; inconclusive means small, poorly fitted or top-dose-only effect, or another doubt; inactive means no such curve, though single readings can be large; an effect the other way counts as inactive or inconclusive.
# Key:
# [1] = target: alpha-glucosidase (Oryza sativa, rice) (UniProt Q653V4); assay: Counterscreen for Glucocerebrosidase Inhibitors: qHTS Assay for Rice alpha-Glucosidase at pH 5.0 (AID 997)
# Summary of the method: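 Rice alpha-glucosidase (4 nM final) with 400 uM 4-methylumbelliferyl-alpha-D-glucopyranoside in citrate buffer pH 5.0, 20 min at room temperature, stopped at pH 10; fluorescence 365/440 nm, compounds 0.7 nM–77 uM, AC50 from Hill fits.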
# [2] = Validation of Assay for Modulators of Lamin A Splicing (AID 1459; active means well fitted curve in the direction sought with a large enough effect in the signal ratio; the % refers to the signal ratio;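 further: cells exposed to compound for two days before reading; ratio rise marks activators and ratio drop marks inhibitors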)
# Summary of the method: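 Splicing correction read as GFP (500-530 nm) over DsRed2 (575-640 nm) object intensity after 48 h compound exposure of reporter HeLa S3 clones (600 cells/well, 2% FBS medium); ancitabine and cycloheximide titrations, 0.5% DMSO as vehicle.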
# [3] = qHTS Assay for Lipid Storage Modulators (AID 1519; calls by dose curve); conditions: Drosophila S3 cells, BODIPY lipid droplet/cell ratio, laser cytometry, cells loaded with oleic acid; for activity change, negative = inhibition: at 57.5 µM (top of the series)
# Summary of the method: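 Cells seeded at 5,000 per well were treated with compounds over a concentration series and loaded with oleic acid (400 uM, as added). Lipid droplet fluorescence (488 nm excitation, 500-530 nm channel) was read by laser-scanning cytometry and normalized to 20 uM Triacsin C.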
# [4] = target: DNA repair nuclease/redox regulator APEX1 (Homo sapiens) (UniProt P27695); assay: qHTS Validation Assay for Inhibitors of the Human Apurinic/apyrimidinic Endonuclease 1 (APE1) (AID 1705; further: potency means the concentration at half of the fitted maximal effect;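 on activity change, negative = inhibition: TAMRA fluorescence gain over two minutes as APE1 cuts a quenched THF abasic duplex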)
# DNA repair nuclease/redox regulator APEX1 (Homo sapiens), sequence (P27695 whole entry, looked up): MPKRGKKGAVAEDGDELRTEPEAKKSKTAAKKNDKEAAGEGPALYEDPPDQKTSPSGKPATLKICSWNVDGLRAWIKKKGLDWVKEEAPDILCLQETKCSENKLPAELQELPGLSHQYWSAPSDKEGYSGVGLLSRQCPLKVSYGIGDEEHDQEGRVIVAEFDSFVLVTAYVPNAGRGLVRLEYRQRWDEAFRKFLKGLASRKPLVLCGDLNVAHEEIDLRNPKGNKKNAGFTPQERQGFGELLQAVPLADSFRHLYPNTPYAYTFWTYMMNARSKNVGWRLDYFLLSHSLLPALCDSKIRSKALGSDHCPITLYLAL
# Summary of the method: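 Activity read as rising fluorescence (598 nm emission, 525 nm excitation) from incision of a TAMRA/BHQ-2 duplex carrying a THF abasic site (50 nM). Compound and enzyme sat 15 min at RT before substrate start; signal change between first and third 60-s reads.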
# [5] = Counterscreen for APE1 Inhibitors: Fluorescent Dye Displacement Validation Assay (AID 1707); further: potency means the concentration at half of the fitted maximal effect
# Summary of the method: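 Assay buffer: Tris-HCl pH7.5 with 50mM NaCl, 2 mM MgCl2, 0.01% Tween-20. Dye 250 nM, duplex 50 nM final. Readout: decrease in ThO endpoint fluorescence, 480 nm excitation, 540 nm emission.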
# [6] = qHTS for differential inhibitors of proliferation of Plasmodium falciparum line 7G8 (AID 1815);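 further: parasite growth measured after three days of incubation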; further: potency means the concentration at half of the fitted maximal effect
# [7] = qHTS for differential inhibitors of proliferation of Plasmodium falciparum line GB4 (AID 1816); conditions: Potency: Plasmodium falciparum GB4 proliferation inhibition;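 further: parasite growth measured after 72 h incubation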; further: potency means the concentration at half of the fitted maximal effect
# [8] = qHTS for differential inhibitors of proliferation of Plasmodium falciparum line 3D7 (AID 1876); further: potency means the concentration at half of the fitted maximal effect
# [9] = qHTS for differential inhibitors of proliferation of Plasmodium falciparum line D10 (AID 1877);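 further: parasites grown with compound for 72 h before DNA staining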
# [10] = qHTS for differential inhibitors of proliferation of Plasmodium falciparum line Dd2 (AID 1882); conditions: Potency: Plasmodium falciparum Dd2 proliferation inhibition; further: nearly all actives have a fitted effect of over 65% in size; further: potency means the concentration at half of the fitted maximal effect
# Summary of the method: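 Dd2-infected erythrocytes (0.3% parasitemia, 2.5% hematocrit final) incubated with compound 72 h at 37 C, 5% CO2; lysed with saponin/Triton buffer containing SYBR Green I, incubated overnight in the dark, then read by fluorescence (485/535 nm). Normalized to 0.29 uM artemisinin and DMSO.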
# [11] = qHTS for differential inhibitors of proliferation of Plasmodium falciparum line W2 (AID 1883); conditions: Potency: Plasmodium falciparum W2 proliferation inhibition;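 further: parasites grown with compound for 72 h before lysis and staining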; further: potency means the concentration at half of the fitted maximal effect
# [12] = qHTS for differential inhibitors of proliferation of Plasmodium falciparum line HB3 (AID 1886); conditions: Potency: Plasmodium falciparum HB3 proliferation inhibition;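 further: parasites grown with compound for 72 h before SYBR Green readout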; further: potency means the concentration at half of the fitted maximal effect
# [13] = target: Ferritin light chain (Equus caballus) (UniProt P02791); assay: qHTS Validation Assay for Identification of Novel General Anesthetics (AID 2323)
# Ferritin light chain (Equus caballus), sequence (P02791 2-175 limits assumed): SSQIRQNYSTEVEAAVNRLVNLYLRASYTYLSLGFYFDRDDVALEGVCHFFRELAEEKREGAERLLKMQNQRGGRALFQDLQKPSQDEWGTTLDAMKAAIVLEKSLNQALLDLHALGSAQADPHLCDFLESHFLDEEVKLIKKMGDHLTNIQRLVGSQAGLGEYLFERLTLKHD
# Summary of the method: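 Competitive displacement of the profluorescent anesthetic 1-AMA (50% saturated, PBS) from 10 uM apoferritin, 10 min, room temperature. Activity is normalized 380/535 nm fluorescence; concentration-response fitted with a four-parameter Hill equation.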
# [14] = target: ATP-dependent DNA helicase Q1 (Homo sapiens) (UniProt P46063); assay: qHTS Validation Assay for Inhibitors of RecQ-Like Dna Helicase 1 (RECQ1) (AID 2353); further: potency means the concentration at half of the fitted maximal effect
# ATP-dependent DNA helicase Q1 (Homo sapiens), sequence (P46063 whole entry, looked up): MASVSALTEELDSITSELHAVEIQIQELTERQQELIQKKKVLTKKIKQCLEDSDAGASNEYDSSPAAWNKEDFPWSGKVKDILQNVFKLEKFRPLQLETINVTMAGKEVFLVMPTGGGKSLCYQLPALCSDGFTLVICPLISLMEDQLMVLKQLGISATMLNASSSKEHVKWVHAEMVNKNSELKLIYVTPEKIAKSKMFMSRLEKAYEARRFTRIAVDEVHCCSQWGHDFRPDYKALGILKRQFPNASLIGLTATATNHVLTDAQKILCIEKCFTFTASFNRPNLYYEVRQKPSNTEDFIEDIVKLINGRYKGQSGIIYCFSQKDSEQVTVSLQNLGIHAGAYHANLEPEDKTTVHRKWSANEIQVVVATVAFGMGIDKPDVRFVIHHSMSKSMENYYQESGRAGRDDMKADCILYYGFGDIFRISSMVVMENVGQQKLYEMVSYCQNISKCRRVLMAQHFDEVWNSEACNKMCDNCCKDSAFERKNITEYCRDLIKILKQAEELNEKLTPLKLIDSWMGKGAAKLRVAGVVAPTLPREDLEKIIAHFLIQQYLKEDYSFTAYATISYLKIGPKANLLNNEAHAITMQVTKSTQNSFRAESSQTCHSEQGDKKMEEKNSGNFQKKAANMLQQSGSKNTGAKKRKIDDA
# Summary of the method: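 50 nM RECQ1T1 preincubated 15 min with compound in Tris pH 8.0 buffer with MgCl2, DTT, Tween-20 and 2.5 ug/ml poly(dI-dC); started with 200 nM TAMRA/BHQ-2 forked duplex and 2 mM ATP. Unwinding read as fluorescence (525/598 nm), two reads 2 h apart.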
# [15] = target: Endonuclease 4 (Escherichia coli (strain K12)) (UniProt P0A6C1); assay: Counterscreen for APE1 Inhibitors: qHTS Validation Assay for Inhibitors of Endonuclease IV (AID 1708); further: potency means the concentration at half of the fitted maximal effect
# Summary of the method: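 E. coli EndoIV at 2 nM final, preincubated 15 min at room temperature with compound, then 50 nM TAMRA/BHQ-2 THF abasic-site duplex added. Buffer: 50 mM Tris-HCl pH 7.5, 50 mM NaCl, 2 mM MgCl2, 1 mM DTT, 0.01% Tween-20. Kinetic fluorescence increase, third minus first read.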
# [16] = target: RecQ-like DNA helicase BLM (Homo sapiens) (UniProt P54132); assay: qHTS Validation Assay for Inhibitors of Bloom's syndrome helicase (BLM) (AID 2364); further: potency means the concentration at half of the fitted maximal effect
# RecQ-like DNA helicase BLM (Homo sapiens), sequence (P54132 whole entry, looked up): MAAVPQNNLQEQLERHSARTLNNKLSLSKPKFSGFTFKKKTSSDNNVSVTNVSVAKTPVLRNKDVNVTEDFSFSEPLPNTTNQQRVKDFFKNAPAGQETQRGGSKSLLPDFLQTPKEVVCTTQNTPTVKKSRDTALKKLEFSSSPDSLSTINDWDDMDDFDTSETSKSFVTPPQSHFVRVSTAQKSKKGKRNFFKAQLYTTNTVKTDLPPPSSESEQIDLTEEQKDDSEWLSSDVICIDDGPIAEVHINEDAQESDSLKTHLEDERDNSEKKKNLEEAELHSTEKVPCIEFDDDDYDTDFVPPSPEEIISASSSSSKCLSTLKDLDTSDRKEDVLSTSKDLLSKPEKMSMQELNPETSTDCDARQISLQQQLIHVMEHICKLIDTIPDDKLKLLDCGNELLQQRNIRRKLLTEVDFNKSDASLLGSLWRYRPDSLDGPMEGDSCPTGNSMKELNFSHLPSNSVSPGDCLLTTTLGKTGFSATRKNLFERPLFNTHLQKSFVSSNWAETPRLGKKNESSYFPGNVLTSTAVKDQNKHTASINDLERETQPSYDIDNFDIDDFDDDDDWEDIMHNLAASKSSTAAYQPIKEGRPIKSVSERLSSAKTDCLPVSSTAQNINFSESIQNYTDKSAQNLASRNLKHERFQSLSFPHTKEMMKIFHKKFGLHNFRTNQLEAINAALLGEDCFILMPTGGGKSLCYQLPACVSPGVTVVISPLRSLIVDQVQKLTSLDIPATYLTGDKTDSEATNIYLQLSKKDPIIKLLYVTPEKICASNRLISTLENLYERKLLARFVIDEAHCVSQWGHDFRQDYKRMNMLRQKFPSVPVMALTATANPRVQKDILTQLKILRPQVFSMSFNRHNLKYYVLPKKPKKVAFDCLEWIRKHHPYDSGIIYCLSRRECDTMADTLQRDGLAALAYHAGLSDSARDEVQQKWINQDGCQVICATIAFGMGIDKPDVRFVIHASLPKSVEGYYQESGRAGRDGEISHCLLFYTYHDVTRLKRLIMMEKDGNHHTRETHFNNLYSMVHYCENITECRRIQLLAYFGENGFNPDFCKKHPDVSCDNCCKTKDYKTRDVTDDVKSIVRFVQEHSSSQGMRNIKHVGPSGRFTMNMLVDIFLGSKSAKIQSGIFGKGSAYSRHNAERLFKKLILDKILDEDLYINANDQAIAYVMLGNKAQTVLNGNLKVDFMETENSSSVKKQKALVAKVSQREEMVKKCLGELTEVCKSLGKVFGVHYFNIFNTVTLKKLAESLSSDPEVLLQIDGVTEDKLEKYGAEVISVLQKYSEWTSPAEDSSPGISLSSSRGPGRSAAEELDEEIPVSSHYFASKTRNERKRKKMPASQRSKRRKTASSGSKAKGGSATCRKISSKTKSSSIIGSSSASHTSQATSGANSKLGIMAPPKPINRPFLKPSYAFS
# Summary of the method: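 50 nM BLM preincubated 15 min at room temperature with compound in pH 8.0 Tris buffer containing 2.5 ug/ml poly(dI-dC); started with 200 nM TAMRA/BHQ-2 forked duplex and 2 mM ATP (final). Unwinding read as TAMRA fluorescence increase, two reads 2 h apart.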
# [17] = qHTS Assay for Modulators of Human Peripheral Myelin Protein 22 (PMP22) Expression/Activity (AID 1967; active means well fitted curve in the direction sought with a large enough effect in the signal ratio; the % refers to the signal ratio)
# Summary of the method: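 Readout is the corrected green/red luminescence ratio after 24 h compound exposure, normalised to untreated cells (0%). Engineered MSC80 mouse Schwann cells express green luciferase from the mouse Pmp22 promoter and red luciferase from EF-alpha as internal control.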
# [18] = measured here: cell count channel max response
# [19] = measured here: lipid channel max response
SMILES,outcome [1],outcome [2],"activity change, negative = inhibition [3]","max response [3, 18]","max response [3, 19]",Potency [4],Potency [5],Potency [6],Potency [7],Potency [8],Potency [9],Potency [10],Potency [11],Potency [12],Potency [13],Potency [14],Potency [15],Potency [16],outcome [17]
Cc1nc(N=Nc2ccc(C(=O)O)cc2)c(COP(=O)(O)O)c(C=O)c1O,inactive,inactive,-0.137% (inactive),-21.8%,-20.3%,inactive,inactive,inactive,inactive,inactive,inactive,inactive,inactive,inactive,inactive,inactive,–,–,–
COc1cc(/C=C(\C#N)C(=O)c2ccc(O)c(O)c2)cc(I)c1O,inactive,inactive,-0.482% (inactive),28.4%,26.2%,2.24 µM (active),inactive,–,–,–,–,inactive,–,–,–,4.47 µM (active),inactive,10 µM (active),–
CC(=O)NNC(=O)N1Cc2ccccc2Oc2ccc(Cl)cc21,inactive,inactive,3.63% (inactive) and -0.28% (inactive),-1.09% and 39.5%,4.04% and 30.3%,inactive,inactive,–,inactive,inactive,inactive,inactive,inactive,inactive,inactive,inactive,–,inactive,–
CC(=O)/C(C)=N/O,–,inactive,2.05% (inactive),5.13%,6.8%,inactive,inactive,inactive,inactive,inactive,inactive,–,inactive,inactive,inactive,inactive,inactive,–,–
NOCC(=O)O,inactive,inactive,2.14% (inactive),-5.32%,0.0357%,inactive,inactive,–,inactive,–,–,inactive,–,–,inactive,inactive,inactive,inactive,inactive
Cc1cccc(C)c1OCC(N)C(C)C (stereo not drawn),–,inactive,0.702% (inactive),60.7%,59.8%,inactive,inactive,11.2 µM (active),–,inactive,inactive,4.47 µM (active),0.708 µM (active),inactive,inactive,inactive,inactive,–,inactive
N#Cc1cc2nc(O)c(O)nc2cc1[N+](=O)[O-],inactive,inactive,3.63% (inactive) and -0.314% (inactive),13.7% and -35.1%,18.1% and -33.4%,28.2 µM (active),inactive,inactive,–,inactive,inactive,inactive,–,inactive,inactive,inactive,–,–,inactive
NCCC1CCCC(CCN)N1 (stereo not drawn),–,inactive,-3.87% (inactive),-16%,-17.4%,inactive,inactive,inactive,inactive,inactive,inactive,–,inactive,inactive,inactive,inactive,–,inactive,inactive
Cn1c(=O)[nH]c2ncn(C)c2c1=O,inactive,inactive,0.383% (inactive),10.7%,12.8%,inactive,inactive,inactive,inactive,inactive,–,inactive,inactive,12.6 µM (active),inactive,inactive,–,–,–
O=c1[nH]c(=O)c2nc3ccccc3nc2[nH]1,inactive,inactive,-0.305% (inactive),-11.1%,-9.17%,inactive,inactive,–,inactive,–,–,–,–,inactive,inactive,inactive,inactive,–,–
N[C@@H](CCC(=O)N[C@H](CSN=O)C(=O)NCC(=O)O)C(=O)O,–,inactive,0.446% (inactive),-20.1%,-19.6%,inactive,inactive,inactive,inactive,inactive,inactive,–,inactive,inactive,inactive,inactive,inactive,–,–
CN(C)CCC(c1ccc(Br)cc1)c1ccccn1 (stereo not drawn),–,inactive,0.401% (inactive),15.4%,17.8%,inactive,inactive,–,–,inactive,inactive,–,0.891 µM (active),inactive,inactive,inactive,inactive,inactive,inactive
CSC(N)=NCCC[C@H](N)C(=O)O,–,inactive,-0.616% (inactive),39.8%,26.3%,inactive,inactive,inactive,inactive,inactive,inactive,–,inactive,inactive,inactive,inactive,–,inactive,inactive
Cc1nc(N=Nc2cc(S(=O)(=O)O)c3cc([N+](=O)[O-])cc(S(=O)(=O)O)c3c2)c(COP(=O)(O)O)c(C=O)c1O,inactive,inactive,-4.26% (inactive),6.63%,4.35%,2.82 µM (active),10 µM (active),–,–,inactive,–,inactive,inactive,–,–,11.2 µM (active),15.8 µM (active),inactive,inactive
O=C(O)C1=CCCNC1,inactive,inactive,5.3% (inactive) and 2.39% (inactive) and 0.0791% (inactive),11.8% and 11.1% and -5.85%,19.5% and 15.3% and -4.32%,inactive,–,inactive,inactive,inactive,inactive,inactive,inactive,inactive,inactive,inactive,inactive,–,inactive
N=C(N)c1ccccc1,inactive,inactive,0.991% (inactive),9.53%,1.79%,inactive,–,inactive,inactive,inactive,inactive,inactive,inactive,inactive,inactive,inactive,inactive,–,inactive
O=[N+]([O-])c1cccc2cn[nH]c12,inactive,inactive,13.6% (inactive),18.6%,36.8%,inactive,–,inactive,inactive,inactive,inactive,inactive,inactive,inactive,inactive,inactive,–,–,inactive
N=C(N)SCCN,inactive,inactive,1.32% (inactive) and 3.68% (inactive),9.1% and -2.48%,12% and 0.318%,–,inactive,–,–,–,–,–,–,–,–,inactive,inactive,inactive,inactive
CCC(=O)N1CCN(C(=O)c2ccccc2)CC1,inactive,inactive,0.685% (inactive),-9.69%,-7.51%,inactive,inactive,–,–,–,–,–,–,–,inactive,inactive,–,–,inactive
O=C(O)c1cc(=O)cc(C(=O)O)[nH]1,inactive,inactive,–,–,–,inactive,inactive,inactive,inactive,inactive,inactive,inactive,inactive,inactive,inactive,inactive,inactive,–,inactive
O=C(O)C1=CCNCC1,inactive,inactive,1.16% (inactive) and 3.31% (inactive),-10.7% and 4.5%,-10.6% and 21.6%,inactive,–,inactive,inactive,inactive,inactive,inactive,inactive,inactive,inactive,inactive,inactive,–,inactive
CCN(CC)CCOC(=O)c1cc(Cl)c(N)cc1OC,inactive,inactive,–,–,–,inactive,inactive,inactive,inactive,inactive,inactive,inactive,inactive,inactive,inactive,inactive,inactive,inactive,inactive
O=C(O)/C(=C/c1c(C(=O)O)[nH]c2cc(Cl)cc(Cl)c12)c1ccccc1,inactive,inactive,0.679% (inactive),-8.09%,-9.3%,inactive,–,–,–,inactive,inactive,inactive,–,inactive,inactive,inactive,inactive,–,–
Oc1cc(O)c2c(c1)O[C@H](c1ccc(O)c(O)c1)[C@@H](O)C2,–,inactive,1.15% (inactive),-12.7%,-13.1%,–,–,inactive,inactive,inactive,inactive,inactive,–,inactive,inactive,inactive,inactive,–,–
COCc1nc2c([nH]1)c(=O)n(C)c(=O)n2CC(C)C,inactive,inactive,1.67% (inactive),-19.5%,-18.2%,inactive,–,inactive,inactive,inactive,inactive,inactive,–,inactive,inactive,inactive,inactive,–,inactive
Cc1ccc([N+](=O)[O-])cc1S(=O)(=O)N(C)C,inactive,inactive,-0.817% (inactive) and -0.0593% (inactive),1.19% and 66.8%,0.358% and 67%,inactive,–,inactive,inactive,inactive,inactive,inactive,inactive,inactive,inactive,inactive,inactive,inactive,inactive
COc1ccccc1N1CCN(CCCNc2c(C)c(=O)n(C)c(=O)n2C)CC1,inactive,inactive,-0.317% (inactive),38.5%,37.3%,inactive,–,inactive,–,8.91 µM (active),–,inactive,8.91 µM (active),–,inactive,inactive,inactive,inactive,–
NCCNS(=O)(=O)c1cccc2c(Cl)cccc12,inactive,inactive,-0.563% (inactive),-2.01%,-12.2%,–,inactive,7.08 µM (active),8.91 µM (active),12.6 µM (active),–,–,6.31 µM (active),–,–,inactive,–,inactive,–
CN[C@H](CC(=O)O)C(=O)O,inactive,inactive,3.39% (inactive),12.1%,14.4%,inactive,–,inactive,inactive,inactive,inactive,inactive,inactive,inactive,inactive,inactive,inactive,inactive,inactive
